The campaign covered roughly 48,000 compounds. About 13,000 (27%) showed an effect of 50% or more. The list shows a part of the results.
tested on: Wolbachia pipientis; test: Anti-Wolbachia Cell-Based Screen; type: functional; parameters: scale not given: in the data most compounds retested in dose-response had high values; conditions: 5 µM

| Compound | Percent Effect |
| --- | --- |
| CC(C)OC(=O)N1CCCC2(CCC(=O)N(CCc3c[nH]cn3)C2)C1 (stereo not given) | 2.776% |
| Cl.c1nc(CCC2CCCN2)cc(N2CCCCCC2)n1 (stereo not given) | 105.3% |
| Cc1nn(C)c(C)c1C1CCCN1C(=O)c1ccc(CN(C)C)cc1 (stereo not given) | 0.5484% |
| COCCN1CCC2(CCC1=O)CN(c1ccnc(SC)n1)CCN2C (stereo not given) | 3.783% |
| COc1cccc(C(=O)NCC2CCN(C(=O)c3ccoc3)CC2)c1 | -1.127% |
| CN(C)C(=O)C1CCN(Cn2nc(-c3ccc(F)cc3)oc2=O)CC1 | 103.8% |
| CCC(Nc1ccc(CCN2CCOCC2)cc1)C(N)=O (stereo not given) | 92.12% |
| Cc1cnc(N2CCO[C@@H]3CC(COCc4cccnc4)C[C@H]32)nc1.O=C(O)C(F)(F)F.O=C(O)C(F)(F)F (stereo not given in full) | 79.55% |
| Cc1nc(N2CCOCC2)nc2c1CCN(c1nccs1)CC2 | 1.797% |
| O=C(O)c1nc(SCc2ccc(F)cc2)ncc1Br | 202.4% |
| CC1c2ncc(CN3CCN(C)CC3)n2CCN1Cc1ccccn1.O=C(O)C(F)(F)F.O=C(O)C(F)(F)F.O=C(O)C(F)(F)F.O=C(O)C(F)(F)F (stereo not given) | 110.4% |
| CCC(CC)c1cc(CNC(=O)N2CCN(CC)CC2)on1 | 1.8% |
| CN1CCN(C)C(c2nnc3ccc(C(=O)N4CCOCC4)cn23)C1.O=C(O)C(F)(F)F.O=C(O)C(F)(F)F (stereo not given) | 7.547% |
| Cc1cn(CC(=O)NC2CCN(S(C)(=O)=O)CC2)c2ccccc12 | -0.9919% |
| Cc1noc2ncc(C(=O)N(CC3CCOC3)C3CC3)cc12 (stereo not given) | -8.329% |
| Cc1ccc(CNC(=O)NCc2ccco2)s1 | 117.2% |
| Cc1ccc(CNC(C)c2ccc(N3CCN(C)CC3)c(F)c2)o1.Cl (stereo not given) | -9.969% |
| CC(NC(=O)N(C)Cc1ccsc1)c1ccc2c(c1)CCC(=O)N2 (stereo not given) | -10.24% |
| CNC(=O)C1CC2(CCN(C(=O)c3csnn3)CC2)c2ccccc21 (stereo not given) | -5.077% |
| CS(=O)(=O)NC[C@@H]1OC[C@H]2CN(C(=O)c3cnccn3)CC[C@H]21 | -5.14% |
| Cn1ccnc1COc1ccc(CSc2nnnn2C2CC2)cc1 | -14.27% |
| Cn1ccc(CN2CCCC2c2ccc3c(c2)OCCCO3)cc1=O (stereo not given) | 3.687% |
| CCN(CCO)Cc1cn(-c2cccc(F)c2)nc1-c1ccc(C)o1 | 11.71% |
| COc1ccc(N(Cc2ccco2)C(=O)C2CCOC2)cc1F (stereo not given) | -6.319% |
| CN(C)c1ncccc1CNC(=O)NCC(c1cccs1)N(C)C (stereo not given) | 101.5% |
| Cc1nnc(NC(=O)NCc2ccnc(N(C)C)c2)s1 | 99.1% |
| O=C(CCC1CCCCO1)NCc1cnn(-c2ccc(F)cc2F)c1 (stereo not given) | 2.583% |

| Compound | Percent Effect |
| --- | --- |
| Oc1cc(-c2cccs2)nc(C2CCCN(CC3=CCCOC3)C2)n1 (stereo not given) | 158.9% |
| CC(C)Oc1ncccc1CNC(=O)c1cc[nH]n1 | 6.018% |
| CS(=O)(=O)c1ccc(C(=O)NCc2nc3cc(F)ccc3[nH]2)cc1 | 97.05% |
| COCCn1ccnc1C1CCN(Cc2ccccc2C#N)CC1 | -0.03291% |
| COCCn1cc(NC(=O)NC(C)CCc2ccccc2)ccc1=O (stereo not given) | -2.537% |
| CCn1nc2c(cc1=O)CN(Cc1nc(-c3ccoc3)no1)CC2 | -3.016% |
| Cc1ccc(NC2CCN(C(=O)c3ccc(C#N)cc3)CC2)nn1 | 103.2% |
| CC(=O)NCCNC(=O)C1(Oc2cccnc2C)CCNCC1 | -9.586% |
| CCc1cc(NC2CCS(=O)(=O)CC2)nc(N2CCCCC2)n1 | -3.09% |
| CC(=O)NCCC(=O)NCCCOc1c(C)cccc1C | 1.2% |
| Cc1cccc(C2CCCCN2C(=O)CCCS(C)(=O)=O)c1C (stereo not given) | -5.265% |
| CN1C[C@@H](N)C[C@H]1c1nc(-c2ccc3c(c2)OCO3)no1 | -7.718% |
| CCc1cc(C)nc(N2CCN(C(C)c3nc(C)no3)CC2)n1 (stereo not given) | 7.355% |
| CC(C)n1c(C2CCCN(CC(=O)NC(N)=O)C2)nc2ccccc21 (stereo not given) | -22.16% |
| Cc1ccccc1CSc1ncc(Br)c(C(=O)O)n1 | 130.2% |
| CS(=O)(=O)CCN(Cc1cccc(O)c1)C1CCC(O)CC1 (stereo not given) | -5.154% |
| CC(C)n1ccnc1CNC(=O)c1cccc(CCC(C)(C)O)c1 | 1.765% |
| CCN(CC(=O)NC)S(=O)(=O)N1CCCCCC1 | -4.569% |
| CNC(=O)C1CN(C(C)C)CCN1c1nc(C)cc(C)n1 (stereo not given) | 92.65% |
| CN(Cc1ccccc1CN1CCCC1)C(=O)c1c(O)cccc1O | -3.98% |
| O=C(Nc1ccccc1OCCc1ccccn1)NC1CCOCC1 | -2.172% |
| CC(C)c1nc(CN2CCOCC2)cs1 | 0.6364% |
| Cl.O=C(c1ccccc1F)N1CC2(CCNCC2)c2cc(Cl)ccc21 | 106.3% |
| CC(C)N1CCCCC1c1nc(N(C)C)ncc1I.Cl (stereo not given) | 76.51% |
| O=C(NCCn1ccnc1C1CCOC1)c1cccnc1 (stereo not given) | -7.177% |
| Cc1cccc(Nc2ccc(C3CCN(Cc4ncc[nH]4)CC3)nc2)n1 | 108.6% |
| O=C(O)C(F)(F)F.O=C(O)C(F)(F)F.O=C(O)C(F)(F)F.c1cncc(CN2CC[C@@H]3O[C@H](COCCN4CCCC4)CC[C@@H]32)c1 | 86.61% |

| Compound | Percent Effect |
| --- | --- |
| CCn1cc(CN2CCCn3nc(CNC(=O)C4CCC4)cc3C2)cn1 | 6.964% |
| COc1ccc2c(C)c(C(=O)N3CCC(NC(C)=O)C3)oc2c1 (stereo not given) | 4.828% |
| O=C(CS(=O)(=O)Cc1ccc(F)cc1)NCc1ccccc1F | -12.49% |
| CN(C)CCN1CCOCC2(CCCN(C(=O)c3cccn3C)C2)C1.O=C(O)C(F)(F)F.O=C(O)C(F)(F)F (stereo not given) | -8.448% |
| Cc1ccccc1-c1noc(-c2ccc(N(C)C3CCOCC3)nc2)n1 | 1.469% |
| CC(C)c1ncc(CN2C[C@@H](CN3CCCCC3)[C@@H](CO)C2)cn1 | -5.957% |
| Brc1cnc(NCCCOCC2CCOCC2)nc1 | 13.33% |
| Cc1ccc(-c2cc(C(=O)NCCN3CCOCC3)n[nH]2)s1 | 2.618% |
| Cc1cccc(NC(=O)C2CCc3ccccc3N2)c1.Cl (stereo not given) | 2.596% |
| CN(C)CCn1ccnc1C1CCCN(C(=O)CCc2cccnc2)C1 (stereo not given) | -16.88% |
| Cc1occc1-c1nc(NC2CCCC2)ncc1-c1ccccn1 | 77.82% |
| Cc1ccc(-c2nc(C3CCN(C(=O)c4cnn(C)c4)CC3)no2)cn1 | 103.5% |
| NS(=O)(=O)NCC1(c2ccccc2Br)CC1 | -0.7264% |
| N#Cc1ccc(OC[C@]23COC[C@H]2CN(c2ncccn2)C3)nc1 | 98.67% |
| CC(C)c1cc(C2CCN(Cc3cc(F)cc(F)c3)CC2)[nH]n1 | 18.27% |
| COc1c(C)cnc(CN(C)C(=O)c2ccccc2O)c1C | -2.97% |
| COC(=O)CC1CCN(C(=O)c2ccccc2-n2nnnc2C)CC1 | 87.7% |
| CCCN(Cc1ccc(C(=O)NCC2COCCO2)c(=O)[nH]1)C1CC1 (stereo not given) | 2.285% |
| CCS(=O)(=O)N(C)CC(=O)Nc1ccc(Br)cn1 | 11.17% |
| NC(=O)CSc1nccc(-c2ccc3c(c2)OCO3)n1 | 94.21% |
| Cn1cc(C(=O)N2CCC(c3cc(CCO)n(C)n3)C2)cn1 (stereo not given) | 181.5% |
| CC(Nc1ccc(CCN2CCOCC2)cc1)C(=O)N(C)CCC#N (stereo not given) | 7.396% |
| CN(Cc1ccncc1)C1CC2(CCN(c3ncccn3)CC2)C1.O=C(O)C(F)(F)F.O=C(O)C(F)(F)F.O=C(O)C(F)(F)F | -4.65% |
| C[C@H]1CC[C@H](C(=O)N2CCC(n3cc(C4(O)CCCC4)nn3)CC2)CC1 | 3.706% |
| Cc1nc(N2CCN(C(=O)c3ccc(O)cc3)CC2)c2cnn(C)c2n1 | 3.35% |
| COc1cc(N2C[C@H]3CN(C(=O)c4cccnc4)C[C@H]3C2)ncn1.O=C(O)C(F)(F)F | -0.6433% |
| CC(C)(NCC(=O)NCC1CC1)c1ccc2c(c1)OCCO2 | 87.25% |

| Compound | Percent Effect |
| --- | --- |
| CC[C@H]1N(CC2CCOCC2)CCC[C@]12CCC(=O)N2.O=C(O)C(F)(F)F | -18.34% |
| CCN(CC)c1ncc(Cl)c(C(=O)NC2CCC(O)CC2)n1 (stereo not given) | -11% |
| O=C(CCC(F)(F)F)NCC1CCCS1 (stereo not given) | -25.1% |
| CN(C)C(=O)[C@@H]1CC[C@@H]2[C@@H](CCN2Cc2nccs2)O1.O=C(O)C(F)(F)F | 98.79% |
| Cc1nn(C(C)C)c(C)c1NC(=O)c1cccnc1 | 6.145% |
| CC(NCc1ccc(-c2ccc(F)cc2)o1)c1nnc2n1CCC2 (stereo not given) | 11.28% |
| CS(=O)(=O)N1CCC(Oc2ccc(C(=O)N3CCSCC3)cc2Cl)CC1 | 7.501% |
| O=C(NCCN1CCNC1=O)c1cnc(-c2cccnc2)nc1 | 91.56% |
| CC(=O)N1CCC(Oc2ccc(Cl)cc2C(=O)N2CCCO2)CC1 | 5.175% |
| Cc1cc(C)n(-c2cncc(N3CCN(C(=O)CN(C)C)CC3)n2)n1 | -21.39% |
| CC(C)S(=O)(=O)Cc1cccc(NC(=O)c2ccc[nH]2)c1 | 19.64% |
| CC(=O)NCC(=O)N1C[C@H](OCc2cccnc2)[C@H]2COC[C@H]21 | -9.929% |
| CNC(=O)[C@H]1C[C@@H]2CN(S(=O)(=O)Cc3ccccc3)C[C@@H]2N1C.O=C(O)C(F)(F)F | -3.951% |
| Cc1n[nH]c(SCC(=O)N2C[C@H]3CC[C@@H]2CN(c2ncccn2)C3)n1 | -6.945% |
| CC(C)n1cc(CN2CCCN(C(=O)c3ccc[nH]3)CC2)cn1 | -9.453% |
| CCC(=O)N1CSCC1C(=O)N(C)CCc1ccccc1 (stereo not given) | -0.07211% |
| CC(C)C(C)(O)CNC(=O)Nc1ccccn1 (stereo not given) | -16.52% |
| Cn1cc(-c2ccnc(NCC3CC3)n2)cn1 | -5.433% |
| Cc1cnn(C2CCCN(C(=O)CCCOc3cccc(F)c3)C2)c1 (stereo not given) | 4.981% |
| COCC(=O)N1CCN(Cc2cccnc2)c2ncccc2C1.O=C(O)C(F)(F)F.O=C(O)C(F)(F)F | 107.3% |
| COCCOc1ccccc1C(=O)Nc1c(C)cnn1CC1CC1 | 0.1744% |
| Cc1cccn2c(=O)cc(CN3CCCC3Cn3cncn3)nc12 (stereo not given) | 14.6% |
| CSc1cc(CNC(=O)CCOc2ccccc2C)ccn1 | 2.605% |
| CNc1cc(C)nc(N2CCC3(CC2)[C@H](O)C[C@@H]3O)n1 | -5.411% |

Reference: ChEMBL document CHEMBL3988442, “University of Dundee, Small-Polar-MMV Screening Library” (2021)
